# Inconclusive results are not listed. Activity calls are given as the source filed them. Calls come from the whole dose curve; as a rule, active = well fitted activation curve with a large enough effect in the repeat runs; inconclusive = weak or mixed curves; inactive = flat fitted curve, though single readings scatter.
# Assay: A CellTox Green Cytotoxicity Assay to monitor cytotoxicity in HEK293 cells - 16 hour (AID 1224888); note: nearly all actives have a fitted effect of over 35% in size
# Settings: CellTox Green fluorescence; series mostly up to 76.8 µM
# Description: National Center for Advancing Translational Sciences [NCATS]
# NIH Chemical Genomics Center [NCGC]
# U.S. Environmental Protection Agency [EPA]
# National Institutes of Environmental Health Sciences [NIEHS]
# National Toxicology Program [NTP]
# Cell-based models are critical for drug discovery. Determining the natural cytotoxic effects resulting from test compounds is an essential research activity. A CellTox Green Cytotoxicity Assay to monitor cytotoxicity in real time of continues cell culture during 40 hours of the compound treatment was used to screen Tox21 10K library compounds in Hek293 cells. CellTox Green Cytotoxicity Assay is a nonlytic, homogeneous, biofluorescent method to measure cytotoxicity in cell culture after experimental manipulation. The assay system uses a proprietary asymmetric cyanine dye that is excluded from viable cells but preferentially stains the dead cell's DNA. […] Viable cells produce no appreciable increases in fluorescence. Therefore, the fluorescence signal produced by the binding interaction with dead cell DNA is proportional to cytotoxicity.
# The mixture of Hek293 cell suspension and reagents were dispensed at 600cells/6 ul/well in 1536-well tissue culture treated black solid bottom plates using a Multidrop dispenser. After the assay plates were incubated at a 37 C/5% CO2 incubator for 5 hours, 23 nL of compounds dissolved in DMSO, positive and negative controls was transferred to the assay plate by a pintool work station. The plates were incubated at 37 C for 40 hours. The fluorescence intensity were measured at 0h, 8h, 16h, 24h, 32h and 40h time points using ViewLux plate reader during compound treatment.
row,Compound,outcome
1,CCCCCCOCCO,inactive
2,OCC(CO)(CBr)CBr,inactive
3,Cc1cccnc1,inactive
4,CCCCC(CC)COC(=O)C(C#N)=C(c1ccccc1)c1ccccc1 (stereo not given),inactive
5,CC[C@H](C)C(=O)O[C@H]1C[C@@H](C)C=C2C=C[C@H](C)[C@H](CC[C@@H]3C[C@@H](O)CC(=O)O3)[C@H]21,inactive
6,CC(C)(C)[C@@H](O)[C@@H](Cc1ccc(Cl)cc1)n1cncn1,inactive
7,COc1cc(Cc2cnc(N)nc2N)cc(OC)c1OC,inactive
8,Cc1ccc(N(C)C)cc1,inactive
9,CN(C)CCCN,inactive
10,CC(=O)OCC(=O)[C@@]12N=C(C)O[C@@H]1C[C@H]1[C@@H]3CCC4=CC(=O)C=C[C@]4(C)[C@H]3[C@@H](O)C[C@@]12C,inactive
11,O=C(O)CCCC[C@@H]1SC[C@@H]2NC(=O)N[C@@H]21,inactive
12,CCN(CC)c1ccc(C(=O)c2ccccc2C(=O)O)c(O)c1,inactive
13,CC(=O)Nc1cccc(O)c1,inactive
14,O=C(Oc1ccccc1)c1ccccc1,inactive
15,Fc1ccc(Br)cc1,inactive
16,CC(C)(N)CO,inactive
17,CC1=CC(=O)NS(=O)(=O)O1,inactive
18,Nc1cc([N+](=O)[O-])ccc1O,inactive
19,CC(=O)CC(=O)Nc1ccccc1C,inactive
20,CC(C)CC(=O)CC(C)C,inactive

row,Compound,outcome
1,CCOC(=O)NNc1nncc2ccccc12,inactive
2,c1ccc(OCCOc2ccccc2)cc1,inactive
3,OCc1cccnc1,inactive
4,CCCCCC(N)=O,inactive
5,CCCCCC1=CCCC1=O,inactive
6,C#C[C@]1(O)CC[C@H]2[C@@H]3CCC4=CC(=O)CC[C@@H]4[C@H]3CC[C@@]21C,inactive
7,CN(C)CCC(c1ccc(Cl)cc1)c1ccccn1 (stereo not given),inactive
8,O=c1[nH]c(=O)n([C@H]2CCCO2)cc1F,inactive
9,Cc1cccc(O)c1,inactive
10,O=C(O)c1ccc(C(=O)O)cc1,inactive
11,O=C1CCC(N2C(=O)c3ccccc3C2=O)C(=O)N1 (stereo not given),inactive
12,O=C(O)c1ccc2c(c1)C(=O)OC2=O,inactive
13,C=CCOC(=O)c1ccccc1C(=O)OCC=C,inactive
14,O=C(O)CC(C(=O)O)C(CC(=O)O)C(=O)O (stereo not given),inactive
15,O=S(=O)(O)c1ccc2ccccc2c1,inactive
16,CC(O)COCC(C)O (stereo not given),inactive
17,ON=C1CCCCC1,inactive
18,CC(=O)CC(=O)Nc1ccccc1,inactive
19,C=CCNC(N)=S,inactive
20,CCCCC(CC)CO (stereo not given),inactive

# From PubChem BioAssay (Tox21)
